# Source: PubChem BioAssay (NCATS)
# Results filed as inconclusive are left out. Activity calls are given as the source filed them. Calls come from the whole dose curve; as a rule, active = well fitted curve in the direction sought with a large enough effect; inconclusive = small, poorly fitted or top-dose-only effect, or another doubt; inactive = no such curve, though single readings can be large or run the other way.
# Assay: qHTS Assay for Identifying Gametocytocidal Compounds (AID 743244);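 note: actives lower the fluorescent signal which means gametocytes are killed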
# Conditions: P. falciparum 3D7 stage III-V gametocytes, alamarBlue, 72 h; max response: stronger effect = lower value
# Procedure, shortened: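 Late gametocytes (III–V), P. falciparum 3D7; 72 h drug, then 24 h alamarBlue; resazurin reduction read by fluorescence.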
# % is set by controls: 0 for no effect and ±100 for the full control effect.
row,Structure (SMILES),max response
1,CC(=O)OCC(=O)[C@@]1(O)CC[C@H]2[C@@H]3CCC4=CC(=O)C=C[C@]4(C)[C@@]3(F)[C@@H](O)C[C@@]21C,18.9% (inactive)
2,CN1CCN(C(=O)C2CCCCC2)CC1,11.1% (inactive)
3,COc1ccc(NS(=O)(=O)c2ccc(N)cc2)nn1,10.4% (inactive)
4,NNc1nnc(NN)c2ccccc12,5.69% (inactive)
5,CCOC(=O)OC(C)OC(=O)[C@@H]1N2C(=O)[C@@H](NC(=O)[C@H](N)c3ccccc3)[C@H]2SC1(C)C (some centres not stated),15.8% (inactive)
6,C1CCN2C[C@@H]3C[C@@H](CN4CCCC[C@@H]34)[C@H]2C1,2.03% (inactive)
7,C[C@H]1COc2c(C3(N)CC3)c(F)cc3c(=O)c(C(=O)O)cn1c23,-1.28% (inactive)
8,O[C@@H]1CO[C@H]2[C@@H]1OC[C@@H]2O,-6.28% (inactive)
9,C=CCSCC1Nc2cc(Cl)c(S(N)(=O)=O)cc2S(=O)(=O)N1 (configuration not stated),15.7% (inactive)
10,CCCCCC(C)N (configuration not stated),7.89% (inactive)
11,COc1ccc(C(=O)N2CCN(CC(=O)N3CCOCC3)CC2)cc1,-4.8% (inactive)
12,CC(C)(C)NCC(O)COc1cccc2c1CCC(=O)N2 (configuration not stated),15.2% (inactive)
13,CCCCCCCCCCOc1cc2c(=O)c(C(=O)OCC)c[nH]c2cc1OCC,-3.15% (inactive)
14,COc1ccc2cc(CCC(C)=O)ccc2c1,-1.38% (inactive)
15,CCOc1cc(NC(C)=O)ccc1C(=O)OC,7.76% (inactive)
16,COc1ccc(C(=O)NCc2ccc(OCCN(C)C)cc2)cc1OC,7.72% (inactive)
17,O=c1[nH]c2cc(C(F)(F)F)c(N3CCOCC3)cc2n(CP(=O)(O)O)c1=O,2.6% (inactive)
